Sampled rows, rich in hits. Any-hit rate of the full collection: about 10%.
GPT2 inh: blocks human glutamate pyruvate transaminase 2; Q8TD30; Recombinant GPT2, coupled pyruvate oxidase/HRP Amplex Red fluorescence; Potency, µM (series often up to 57.7 µM), for the others: at the top dose activity change, negative = inhibition, actives largely listed as inhibitors; actives 0.25% (n = 100,000); AID 1671188; note: nearly all actives have a fitted effect of over 60% in size
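GPT2 10ng/uL, a-KG 250uM, L-Ala 2mM, HEPES pH7.5 + 0.0001% Tween; 30 min RT. Then Amplex mix (PO/HRP/ThPP), 30 min RT dark, fluorescence. AOA 50uM used as positive control.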
NPR1 antag: antagonists of human natriuretic peptide receptor Npr1; P16066; HEK293 hNpr1 GloSensor cGMP, ANP-stimulated luminescence; Potency, µM (top dose mostly 46.3 µM), without a hit: top-dose activity change, negative = inhibition, hits mostly inhibitors; actives 1.6% (n = 76,000); calls by dose curve; note: nearly all actives have a fitted effect of over 60% in size
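Compound pre-incubated 30 min at room temperature on GloSensor-loaded HEK293 cells stably carrying hNpr1 and the pGS-40F cGMP biosensor. Stimulation uses hNppA at 0.1 nM final; luminescence is taken at baseline and 20 min post-agonist.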
NIH3T3 tox: NIH 3T3 cell cytotoxicity; NIH 3T3 viability, CellTiter-Glo ATP luminescence, 48-72 h; Potency, µM (titrated, usually from 96.7 µM), for the others: at the top dose activity change, negative = cytotoxicity, actives largely listed as inhibitors; actives 4.3% (n = 94,000); note: nearly all actives have a fitted effect of over 55% in size
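Luminescent ATP readout (CellTiter-Glo, 10 min RT) after 48 or 72 hr compound exposure of NIH 3T3 cells seeded at 400 cells/well in 1536-well format; quantitative HTS.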
FLuc inh: inhibitors of firefly (Photinus pyralis) luciferase; actives 2.5% (n = 76,000); P08659; Potency, µM (titrated, usually from 115 µM), hits mostly inhibitors; purified P. pyralis luciferase, luminescence, biochemical; note: nearly all actives have a fitted effect of over 65% in size
Target sequence (P08659 whole entry, looked up): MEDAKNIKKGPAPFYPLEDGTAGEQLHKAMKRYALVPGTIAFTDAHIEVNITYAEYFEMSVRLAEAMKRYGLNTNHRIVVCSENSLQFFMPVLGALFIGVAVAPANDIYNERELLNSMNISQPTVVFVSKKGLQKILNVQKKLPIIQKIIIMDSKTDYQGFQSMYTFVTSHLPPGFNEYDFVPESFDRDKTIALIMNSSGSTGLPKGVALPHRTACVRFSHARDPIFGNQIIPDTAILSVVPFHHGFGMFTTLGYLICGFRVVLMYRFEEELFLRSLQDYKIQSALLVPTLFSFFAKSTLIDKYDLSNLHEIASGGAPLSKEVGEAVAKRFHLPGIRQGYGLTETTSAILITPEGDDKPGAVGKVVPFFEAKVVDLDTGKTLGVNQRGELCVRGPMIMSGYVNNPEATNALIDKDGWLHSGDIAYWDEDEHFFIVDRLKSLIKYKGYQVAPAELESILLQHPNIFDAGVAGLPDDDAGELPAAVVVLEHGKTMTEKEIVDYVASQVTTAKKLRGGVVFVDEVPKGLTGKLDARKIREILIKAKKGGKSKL
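Biochemical qHTS: compound (6-point titration) added to 10uM D-luciferin plus 10uM ATP in Tris acetate pH 7.5 buffer with Mg, Tween-20 and BSA, then purified enzyme at 10nM; light output imaged.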
HEK293 tox: HEK 293 cell cytotoxicity. Potency, µM (series often up to 115 µM), for the others: at the highest dose activity change, negative = cytotoxicity, hits mostly inhibitors. AID 1345083. HEK 293 viability, ATP luminescence (CellTiter-Glo), 48-72 h. actives 6.6% (n = 94,000); note: nearly all actives have a fitted effect of over 60% in size
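HEK 293 cells seeded at 250 cells/well were exposed to compound for 48 or 72 hr at 37 degree Celsius. Viability taken as ATP content by CellTiter-Glo luminescence.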
Active calls of the source: *; i = inactive; ? = inconclusive; nt = no result shown; [ ] = remark or other dose. Unless noted, calls come from the whole dose curve; as a rule, active = well fitted curve in the direction sought with a large enough effect; inconclusive = small, poorly fitted or top-dose-only effect, or another doubt; inactive = no such curve, though single readings can be large; an effect the other way counts as inactive or inconclusive. % is set by controls: 0 for no effect and ±100 for the full control effect; potency is the fitted concentration of half-maximal effect.

SMILES	GPT2 inh	NPR1 antag	NIH3T3 tox	FLuc inh	HEK293 tox
O=C(Nc1ccc(F)cc1)N1CC[C@H]2COC(=O)N2c2cc(F)ccc2C1	i	4%[70.6 µM]	?	56µM*	-8%[172 µM]
COc1cccc(-c2cn3cc(C(=O)NCc4ccccn4)nc3s2)c1	1%	nt	?	nt	?
O=c1c2c(n(Cc3cccnc3)n1-c1ccccc1)CN(CC1CC1)CC2	i	-4%[70.6 µM]	28µM*	i	-21%[172 µM]
CC1=C[C@@H](CN2C(=O)c3ccccc3C2=O)[C@H](C(C)C)C[C@H]1Cc1nc2ccccc2[nH]1	-15%[88.5 µM]	?	25µM*	i	32µM*
O=C(Cc1c[nH]c2ncc(-c3cccc(F)c3)cc12)NCc1cccnc1	1%[88.5 µM]	?	?	i	71µM*
O=C(c1cccc(Cl)c1)N1CCN(Cc2ccccc2-c2ccccc2F)CC1	i	nt	45µM*	nt	?
COc1cccc(-c2cn3c(n2)N(C(=O)Cc2cccs2)CCC3)c1	i	-5%	-26%	?	?
CCN1CCN(C(=O)c2cc(-c3ccc(F)cc3)nc3c2cnn3C)CC1	1%[88.5 µM]	nt	?	nt	-3%[172 µM]
COc1ccc(-c2nn(-c3ccc(C)cc3C)c(OC(C)=O)c2-c2ccc(NC(C)=O)cc2)c(OC)c1	?	-13%	?	i	-30%
Cn1cccc1C(=O)N1CCC(n2cc(-c3nc(-c4ccccc4)no3)nn2)CC1	i	-20%	?	?	?
COc1ccc(OC)c(NC(=O)c2cc3c(N4CCSCC4)nc(C)cn3n2)c1	i	-2%	-11%	i	-23%
CCc1cccc(NC(=O)C2CCN(C(=O)c3nnn4c3COC(c3ccc(OC)cc3)C4)CC2)c1 (centres undefined)	i	-2%	?	i	18µM*
CN(Cc1ccc(F)cc1)S(=O)(=O)c1cccs1	-10%[88.5 µM]	6%[70.6 µM]	-27%[138 µM]	i	79µM*
COc1ccc(Cl)cc1C(=O)N1CCC(Cc2nc(-c3cnccn3)no2)CC1	4%	-2%	?	i	-14%
CCCn1cc2c3c(cccc31)CN(C(=O)c1cccc(C#N)c1)CC2	i	-9%	?	i	?
CC(C)c1nc2c(c(-c3ccc(O)cc3)n1)CN(Cc1cccc(C(F)(F)F)c1)CC2	i	-8%	22µM*	i	32µM*
COCCCn1c(=O)c(C(=O)N2CCC(C#N)CC2)nc2cccnc21	i	nt	-8%	nt	-3%
Cc1ccc(-c2cc(C(=O)N3CCC(Cc4nncn4C(C)C)CC3)c3ccccc3n2)cc1C	i	-27%	?	5.6µM*	13µM*
Cc1noc(-c2ccc(OC(F)(F)F)cc2)c1C(=O)NCCC(c1ccccc1)c1ccccc1	?	-12%	?	i	35µM*
N#Cc1ccc(CN2C[C@@H]3C[C@H]2C(=O)N(Cc2ccccc2)c2ccccc2O3)cc1	-6%[88.5 µM]	?	?	i	50µM*
COc1ccccc1-c1ccc(CN2CCCCC2C(=O)NCCc2ccccc2)cc1 (centres undefined)	-8%	nt	40µM*	nt	40µM*
COc1ccc(F)cc1-c1ccc(CN2CCC(NC(=O)c3ccccn3)C2)cc1 (centres undefined)	nt	nt	45µM*	nt	?
CC1=C[C@@H](CNC(=O)CCC(=O)O)[C@H](C(C)C)C[C@H]1CC(=O)N(C)Cc1ccccc1	i	0%[70.6 µM]	-14%[174 µM]	i	-7%[172 µM]
COc1cccc(N2C(=O)NC(=NC3CCCCC3)C23CCCN(CC2CCCCC2)C3)c1 (centres undefined)	i	nt	28µM*	nt	32µM*
Cc1ccccc1N(C)C1CN([S+](=O)([O-])c2cccc(C(F)(F)F)c2)C1	i	nt	?	nt	?
SMILES	GPT2 inh	NPR1 antag	NIH3T3 tox	FLuc inh	HEK293 tox
O=C(c1ccc[nH]c1=O)N1CCC(n2cc(-c3nc(-c4ccccc4)no3)nn2)CC1	i	-14%	-28%	?	6%
O=C(c1cccc2[nH]ccc12)N1CCC(n2cc(-c3nc(-c4ccccc4)no3)nn2)C1 (centres undefined)	i	11µM*	?	?	?
O=C(NCC1CC1)C1CCN(Cc2ccccc2-c2ccccc2F)CC1	5%	nt	-26%	nt	?
Cc1cc2ncc(C(=O)NCCCc3ccccc3)cn2n1	-2%[88.5 µM]	nt	-11%[138 µM]	nt	-16%[172 µM]
CC1(C(=O)NCC2CC2)CCCc2cnc(Nc3ccccc3)nc21 (centres undefined)	2%[88.5 µM]	-25%[70.6 µM]	?	i	?
Clc1cc(NC2CCCCCC2)n2nccc2n1	-24%[88.5 µM]	4%[70.6 µM]	?	i	89µM*
Cc1ncccc1OCC1CN(Cc2cccc(C(F)(F)F)c2)C(=O)c2c(ccnc2-c2ccc(OCC(=O)O)cc2)O1 (centres undefined)	-10%	12%	?	i	-3%
O=[S+]1([O-])NCC2(CCCN(CC3CC3)C2)Nc2ccccc21 (centres undefined)	-10%[88.5 µM]	0%[70.6 µM]	-25%[138 µM]	i	-27%[172 µM]
O=C(c1cccc(O)c1)N1CCc2c(n(CCOc3ccccc3)n(-c3ccccc3)c2=O)C1	-10%	-8%	22µM*	i	-15%
Cc1ccc(OCC(=O)N2CC(Oc3ccc(-c4noc(-c5ccccc5)n4)cc3)C2)cc1	i	nt	-29%	nt	-2%
O=C(NCCc1ccc(Cl)cc1)c1cc(-c2cccs2)c2cccn2n1	-4%	nt	?	nt	45µM*
OCC1CN(c2ncccn2)CC12CCN(Cc1cccc3[nH]ccc13)CC2 (centres undefined)	i	-11%	?	i	79µM*
Cc1ccc(-c2cc(C(=O)N3CCC(c4ncccn4)CC3)c3cnn(C)c3n2)c(C)c1	-3%	nt	-25%	nt	?
Cc1nnc2ccc(N3CCC(N[S+](=O)([O-])c4cccs4)CC3)nn12	nt	nt	?	nt	-20%
C=CCNC(=O)[C@@H]1Cc2cn(Cc3c(C)noc3C)c3cccc(c23)[C@H](CC(C)C)N1	1%[88.5 µM]	0%[70.6 µM]	112µM*	i	100µM*
O=C(NCC1CC1)[C@@H]1OCCN(C2CC2)[C@H]1c1ccccc1	-5%	nt	-17%	nt	-17%
COc1ccc(-c2nnc(C[C@@H]3C[C@@H](C(C)C)[C@H](CN(C)CCC#N)C=C3C)o2)cc1	?	?	89µM*	i	63µM*
FC(F)(F)c1cccc(-c2noc(-c3ccc(NCCN4CCOCC4)nc3)n2)c1	i[11.5 µM]	11µM*	?	?	11µM*
C=CCn1cc2c3c(cccc31)[C@H](CC(C)C)N[C@H](C(=O)NC1CCC1)C2	-16%[88.5 µM]	-5%[70.6 µM]	?	i	63µM*
Cn1ncc2c(C(=O)NCC(=O)OC(C)(C)C)cc(-c3ccccc3C(F)(F)F)nc21	nt	nt	?	nt	45µM*
CC(C)C(=O)Nc1ccc(C2(C(=O)NCc3cccs3)CCCCC2)cc1	i	6%	32µM*	i	?

High-throughput results from PubChem.
